In PubChem BioAssay AID651610 (Broad Institute, 2012):
Out of some 360,000 compounds screened, about 3,900 (1.1%) were called active.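 Rule for the calls: active = mean replicate inhibition score of at least 50 and every replicate individually at or above 50; inconclusive = only one of the two criteria met; inactive = mean below 50 and not all replicates reaching 50.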 The entries come from a sample that favours actives as a whole.

Test: inhibitors of HIV-1 Env-driven cell-cell fusion, primary screen, HeLa-JRFL effector, CEM21 target cells, luciferase (AID 651610);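 note: 0% = plate neutral controls and 100% = maraviroc near 300 nM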
Conditions: active compounds read high; at 16.7 µM unless noted

inhibition, active:
COc1ccc(Cl)cc1NC(=O)CN(C)C(=O)CCCc1c[nH]c2ccccc12 75.6% [at 12.3 µM]
COc1ccccc1NC(=O)CSc1nnc(-c2ccoc2C)n1CCc1ccccc1 62.4% [at 12.3 µM]
Cn1c(-c2sccc2OCc2cccc(C(F)(F)F)c2)n[nH]c1=S 63.4% [at 12.3 µM]
O=C1C=C(c2ccnc3cc(Cl)ccc23)C[C@@H](c2ccc3c(c2)OCO3)C1 65.8% [at 12.3 µM]
CCc1ccc(OCC(=O)NCC(c2ccc(Cl)cc2)N2CCCCC2)cc1 (stereo not given) 73.9% [at 12.3 µM]
CN(C)C(=O)c1cccc(-c2cnc3sc(NCc4ccc5c(c4)OCO5)nn23)c1 68.4% [at 12.3 µM]
NC(=S)NN=Cc1ccc(OC(=O)COc2cc(Cl)c(Cl)cc2Cl)cn1 74.3% [at 12.3 µM]
Cc1c(C(=O)Nc2cccc(S(=O)(=O)N3CCOCC3)c2)oc2ccccc12 60.5% [at 12.3 µM]

inhibition, inactive:
CCC(=O)N(C)C[C@@H]1Oc2cc(C#Cc3cccnc3)ccc2S(=O)(=O)N([C@H](C)CO)C[C@@H]1C 19.7%
CCCNC(=O)N1CCC2(CC1)CN(C(=O)CN1CCOCC1)[C@H](CO)c1[nH]c3cc(OC)ccc3c12 -5.75%
COc1ccccc1-c1cnc2c(c1)C(=O)N([C@@H](C)CO)C[C@H](C)[C@H](CN(C)C(=O)c1ccncc1)O2 2.54%
CN(C)CC(=O)Nc1ccc2c(c1)[C@H]1C[C@H](CC(=O)NCc3ccccc3)O[C@@H](CO)[C@H]1O2 -29.2%
O=C(C[C@H]1CC[C@@H]2NC[C@H](O)COC[C@H]2O1)NCCN1CCCCC1 18.8%
COCCCNC(=O)c1ccc(-c2c(C)noc2C)c2ccoc12 -11% [at 12.3 µM]
CC(=O)Nc1ccc(NS(=O)(=O)c2ccc3c(c2)NC(=O)CC(=O)N3)cc1 -3.1% [at 12.3 µM]
C[C@H](CO)N1C[C@H](C)[C@H](CN(C)C(=O)c2ccccc2)OCCCC[C@H](C)Oc2ccc(NS(C)(=O)=O)cc2C1=O -12.1%
O=C(C[C@H]1C[C@H]2c3cc(NS(=O)(=O)c4ccc(F)cc4)ccc3O[C@H]2[C@H](CO)O1)NCc1cc(F)ccc1F -74.8% [at 12.3 µM]
Cc1ccc(OCC(=O)N2CCN(C(=O)c3cccnc3)CC2)cc1 -3.51% [at 12.3 µM]
COc1ccccc1CNC(=O)CCCN1C(=O)NC2(CCCC2)C1=O 2.68% [at 12.3 µM]
O=C(NCc1ccc2c(c1)OCO2)C12CC3CC(CC(C3)C1)C2 8.77% [at 12.3 µM]
C[C@@H]1CCCCO[C@H](CN(C)Cc2ccccc2)[C@@H](C)CN([C@H](C)CO)C(=O)c2cc(NS(C)(=O)=O)ccc2O1 -1.64%
CNC(=O)C[C@@H]1CC[C@@H]2[C@H](COc3ccc(NC(=O)c4cccs4)cc3C(=O)N2C)O1 0.696%
CC1CCN(C(=O)COC(=O)c2cc(S(=O)(=O)N3CCOCC3)ccc2Cl)CC1 5.19% [at 12.3 µM]
O=C(CC1C(=O)NCCN1Cc1ccc(-c2ccccc2)cc1)NCc1ccncc1 (stereo not given) -0.899% [at 12.3 µM]
Cc1ccc(S(=O)(=O)Nc2ccc3c(c2)C(=O)N([C@H](C)CO)C[C@@H](C)[C@H](CN(C)S(=O)(=O)c2cccs2)OCCCC[C@@H](C)O3)cc1 -10.4%
CC(C)NC(=O)N(C)C[C@H]1Oc2ncc(C#CC3CCCCC3)cc2C(=O)N([C@H](C)CO)C[C@@H]1C 5.6%
CC1CCN(C(=O)c2ccc3c(c2)NC(=O)CN3)CC1 1.27% [at 12.3 µM]
CN1CCN(S(=O)(=O)c2cccc(C(=O)N3CCc4ccccc43)c2)CC1 -15.7% [at 12.3 µM]
C[C@H]1CN([C@@H](C)CO)C(=O)c2cc(C#CC3(O)CCCC3)cnc2O[C@@H]1CN(C)C(=O)Cc1ccccc1 15.7%
C[C@@H]1CCCCO[C@@H](CN(C)Cc2ccncc2)[C@H](C)CN([C@H](C)CO)C(=O)c2cc(NC(=O)CCC(F)(F)F)ccc2O1 -12.7%
CO[C@@H]1CN(C)C(=O)c2cc(NC(=O)c3ccc(F)cc3)ccc2OC[C@H](C)N(C(=O)CN(C)C)C[C@H]1C 6.25%
COCC(=O)N(C)C[C@H]1Oc2ncc(-c3ccc(C)cc3)cc2C(=O)N([C@@H](C)CO)C[C@@H]1C -0.608%
COc1ccc(Cl)cc1NC(=O)CN(C)C(=O)c1cc2ccccc2cc1OC 26.5% [at 12.3 µM]
Cc1cc(C)cc(OCC(=O)NCc2cc(C)nc3ccccc23)c1 31.3% [at 12.3 µM]
CN1CCN(C(=O)C[C@H]2C[C@@H]3c4cc(NC(=O)Nc5ccc(C(F)(F)F)cc5)ccc4O[C@@H]3[C@H](CO)O2)CC1 7.48%
NC(c1ccccc1)c1csc(NC(=O)Nc2cccc(C(F)(F)F)c2)n1 (stereo not given) 39.2% [at 12.3 µM]
O=c1c2c3c(sc2n(CCN2CCCC2)c(=O)n1Cc1ccccc1)CCCCC3 46.8% [at 12.3 µM]
Cc1ccc(S(=O)(=O)N(C)C[C@@H]2Oc3ccc(NC(=O)Cc4ccccc4)cc3CC(=O)N([C@H](C)CO)C[C@H]2C)cc1 14.2%
COc1ccc(CCN2C(=O)N(c3ccc(OC)cc3)C(=O)C2CC(=O)Nc2ccc(OC)cc2)cc1 (stereo not given) 9.15% [at 12.3 µM]
Cc1ccc(S(=O)(=O)N(C)CC(=O)N2CCc3ccccc32)cc1 -5.79% [at 12.3 µM]
